# Assay outcomes from PubChem BioAssay.
# aSyn 5UTR act – Activators via SNCA 5'UTR binding, MLPCN; alpha-synuclein 5'UTR reporter, activators screen; activity score, % (tested at 7.5 µM), hits read low; actives 7.1% (n = 300,000); AID 1814; in the data active = activity score below about -60%
# Numbers stand for hits; - = inactive. These entries were drawn from the full list.
SMILES,aSyn 5UTR act
CC(C)CC(/C(O)=C(\C#N)c1nc2ccccc2[nH]1)N1C(=O)c2ccccc2C1=O (stereo not drawn),-
O=C(c1cc(-c2cccc(Cl)c2)on1)N1CCCC1,-182.3
COc1ccccc1Nc1nnc(SCC(=O)N2CCCC2)s1,-77.0
O=C(c1cc2cc(Br)ccc2[nH]1)N1CCc2ccccc21,-75.8
COc1ccc(/C=C2\CCCC(C(=O)C(F)(F)F)=C2O)cc1OC,-69.1
CC(=O)c1ccc(NC(=O)c2cc(Cl)sc2Cl)cc1,-155.8
O=C(N/N=C/c1cc2c(cc1Cl)OCO2)c1ccccn1,-91.5
COc1ccc(NC(=O)c2ccc(C)cc2Cl)c([N+](=O)[O-])c1,-131
Cn1c(/C=C/c2ccc(Cl)cc2)c([N+](=O)[O-])c(=O)n(C)c1=O,-147.3
Cc1cc(N2CCN(C)CC2)nc2ccc(NC(=S)NCc3cccs3)cc12,-77.9
CCOc1ccc(N/C(C)=C/C(=O)c2ccc3c(c2)OCCO3)cc1,-204
CN(C)CCNC(=O)c1cc2c(s1)-c1ccc(Cl)cc1SC2,-
CC(=O)Nc1cccc(C(=O)/C=C/c2ccc(F)cc2)c1,-103
CCOc1ccc(NC(=O)c2ccccc2OC)cc1,-140
CCOC(=O)c1cnc2c(-c3cccc(Br)c3)cnn2c1C,-127
COc1cccc(C(=O)/C=C/Nc2ccc(NC(C)=O)cc2)c1,-125
Cc1ccc(NC(=O)C(=O)NC(C)C2COc3ccccc3O2)cc1 (stereo not drawn),-71
CCn1cc(NC(=O)CCl)c(C)n1,-103.6
O=C(Nc1cccc([N+](=O)[O-])c1)Nc1ccc2c(c1)OCCO2,-129
Cc1cc(/C=C2\SC(=S)NC2=O)c(C)n1-c1ccccc1,-163
COc1cc(C(=O)NC(=S)N(CCc2ccccc2)CCc2ccccc2)cc(OC)c1OC,-
COc1ccc(OC)c(NC(=O)c2[nH]c(C)c(C(C)=O)c2C)c1,-85
O=C(NCc1csc(-c2ccccc2)n1)c1cc(F)cc2c1OCOC2,-113.1
NC(=O)c1ccccc1Nc1nc2nc3ccccc3c(=O)n2cc1Br,-83
COc1ccc2nc3ccccc3nc2c1,-123
SMILES,aSyn 5UTR act
Cc1c(C(=O)Nc2ccc(N3CCOCC3)cc2)oc2ccccc12,-166
Cc1cccc(NC(=O)Nc2cccc(F)c2)n1,-118.8
Cc1ccc(CSc2nnc(-c3ccco3)o2)cc1,-153.9
c1cncc(-c2noc(-c3ccco3)n2)c1,-91
Cc1cc(C)cc(NC(=O)N2CCc3ccccc3C2)c1,-111.3
CC(C)(C)c1ccc(OCC(=O)N2CCCCCC2)c(Br)c1,-144
O=C(Cc1ccccc1)N/N=C/c1ccc2c(c1)OCO2,-140
COCCn1c(COc2ccc(OC)cc2)nc2ccccc21,-82
N#Cc1ccccc1/C=N/Nc1nc(-c2ccccc2)c2cc(Cl)ccc2n1,-95.2
CN1CCN(c2ccc(NC(=O)c3ccc4ccccc4c3)cc2)CC1,-
CCC(=O)Oc1ccc(C(=O)Nc2ccc([N+](=O)[O-])cc2)cc1,-169.7
CN(C)/C=C1\Oc2ccc3ccccc3c2C1=O,-116.1
Cc1ccc(-n2c(C)csc2=N)cc1,-175
O=C(/C=C/Nc1cccc(F)c1)c1ccco1,-264.0
CC(=O)c1c(C)[nH]c(C(=O)Nc2cccc(C(F)(F)F)c2)c1C,-100
COc1ccc(C(=O)OCCc2ccc(O)cc2)cc1,-179
Cc1cccc(-c2noc(-c3ccc(Cl)cc3[N+](=O)[O-])n2)c1,-151
Nc1c(C(=O)Nc2nc3ccccc3s2)sc2nc(-c3cccs3)ccc12,-
CC(=O)Nc1ccc(NC(=S)NC(=O)/C=C/c2ccc(Cl)cc2)cc1,-75
O=C(c1ccco1)n1nc(-c2ccccc2)nc1SCc1ccccc1,-112.2
CCOCCCNC(=O)c1cccc(OC2CCN(S(C)(=O)=O)CC2)c1,-151
O=C(NNc1c(F)c(F)cc(F)c1F)c1cc2ccccc2oc1=O,-122
NC(=O)COc1c(-c2ccc(Br)o2)oc2ccccc2c1=O,-62.4
CCCCCn1cnc2sc(CC)cc2c1=O,-168.8
COc1ccc(Cc2nc(-c3cccc(C)c3)no2)cc1,-102.3
SMILES,aSyn 5UTR act
Cc1nc2ccccc2c(=O)n1/N=C/c1ccc([N+](=O)[O-])o1,-64
CCOC(=O)N1CC=C2C(C#N)=C(N)C(C#N)(C#N)[C@H](c3ccccc3OCC)[C@H]2C1,-90.3
C/C(=N\NC(=O)c1ccccc1)c1ccc(N2CCCCC2)cc1,-86.3
CCc1nonc1NC(=O)c1oc2cc(Br)ccc2c1C,-112.8
N/C(=N\OC(=O)c1ccccc1)c1cccnc1,-128
COc1cc2ccccc2cc1C(=O)NC(=S)Nc1cccc(C(=O)O)c1,-91
CC(C)c1ccc2c(c1)CCC1C(C)(CN)CCCC21C (stereo not drawn),-
CCOc1ccc(N(C(=O)c2ccccc2Cl)C2=NC(C)(C)CS2)cc1,-79
O=C(c1cc(COc2ccc(F)cc2F)on1)N1CCSCC1,-117
CC(/C=N/N1CCN(c2ccccn2)CC1)=C\c1ccccc1,-134
CCOc1ccc(-c2c(=O)n(OCc3nc4ccccc4[nH]3)c3ccccc3[n+]2[O-])cc1,-112
COc1c(OC(C)=O)ccc(/C=C/c2ccc3cccc(OCc4ccccc4)c3n2)c1[N+](=O)[O-],-128.8
C[C@@H]1C=CC(=O)O[C@@H]1c1ccc(Cl)cc1,-194
O=C(/C=C/c1ccccc1)Nc1ccc(N2CCCCC2)cc1,-196
COc1ccc(-c2nc(N/N=C(\C)c3ccc(O)cc3)c3ccccc3n2)cc1,-92
CSc1ccc(CN(C)C(=O)c2cc3ccccc3o2)cc1,-67
COc1ccc(NCc2nnc(SCC(=O)Nc3cc(C(F)(F)F)ccc3Cl)o2)cc1,-63
Cc1ccc(NC(=S)NC(=O)C2CCCC2)cc1C,-131
COc1cccc2cc(CC(=O)c3ccccc3)c(=O)oc12,-147
O=C(CCCc1cccs1)Nc1ccc2c(c1)OCO2,-182
Cn1c(/C(C#N)=C/c2ccc(O)cc2)nc2ccccc21,-126
COc1ccccc1C(=O)/C=C/c1ccc(N2CCCCC2)c([N+](=O)[O-])c1,-216
Oc1ccc(CN2CCc3ccccc3C2)c2cccnc12,-
O=C(Cc1ccc(-c2ccccc2)cc1)Nc1ccccn1,-118
NNC(=O)c1ccc(OCC2CC(c3ccc(Cl)cc3)=NO2)cc1 (stereo not drawn),-74
SMILES,aSyn 5UTR act
Nc1c(-c2cccs2)cnc2c(-c3ccc(F)cc3)cnn12,-164.6
N=c1oc2ccccc2cc1C(=O)NC1CCCCCC1,-116
Cc1ccc(C2CC(c3ccco3)=NN2S(C)(=O)=O)cc1 (stereo not drawn),-63
COc1ccc(NC(=O)c2[nH]c(C)c(C(C)=O)c2C)cc1,-193
COc1ccc(NC(=O)Nc2ccc3nonc3c2)cc1,-150
CS(=O)(=O)c1nc(-c2ccco2)cc(C(F)(F)F)n1,-75.6
C(=C\c1ccco1)/c1nc2ccccc2[nH]1,-141
O=C(C[n+]1cc(-c2ccc(F)cc2)n2c1CCC2)Nc1nc(-c2ccccc2)cs1,-89.1
CC(C)NC(=O)c1[nH]nc2c1CCc1ccccc1-2,-165
COc1ccc(C(=O)NCCOc2ccccc2Cl)c(OC)c1OC,-153.9
CC1(C)CC(=O)c2sc(NC(=O)c3ccc4ncsc4c3)nc2C1,-77
COc1cc2oc3ccccc3c(=O)c2cc1OC,-119.6
Cc1cccc(NC(=O)COc2ccc(Br)cc2/C=N/O)c1,-167
Cc1cccnc1NC(=O)c1ccc2c(c1)OCCO2,-172
C=C(C)c1cccc(C(C)(C)NC(=O)Nc2ccc(C)cn2)c1,-91
O=S(=O)(Nc1ccc(F)cc1Cl)c1ccc(-c2cnc(C3CC3)o2)cc1,-
Nc1nc2c(s1)CCc1c-2cnn1-c1ccccc1,-80
CCN(CC)c1ccc(NC(=O)C2CC3CCC2C3)cc1 (stereo not drawn),-68
O=C(Nc1ccccc1F)c1coc(=O)c(Br)c1,-62.0
Cc1ccc(NC(=O)c2ccc([N+](=O)[O-])o2)c(C)c1,-74
